# Data reported in the supplement of paper PMC8728848.
# The sample as a whole holds a higher share of the strongest signals than the screen did.
# B1: SynCAM (Mus musculus) (protein)
# chain: MASAVLPSGSQCAAAAAVAAAAAPPGLRLRLLLLLLSAAALIPTGDGQNLFTKDVTVIEGEVATISCQVNKSDDSVIQLLNPNRQTIYFRDFRPLKDSRFQLLNFSSSELKVSLTNVSISDEGRYFCQLYTDPPQESYTTITVLVPPRNLMIDIQKDTAVEGEEIEVNCTAMASKPATTIRWFKGNKELKGKSEVEEWSDMYTVTSQLMLKVHKEDDGVPVICQVEHPAVTGNLQTQRYLEVQYKPQVHIQMTYPLQGLTREGDAFELTCEAIGKPQPVMVTWVRVDDEMPQHAVLSGPNLFINNLNKTDNGTYRCEASNIVGKAHSDYMLYVYDPPTTIPPP
# Tests used:
# Experiment in all cases: glycan array binding signal (z-score within array); higher = stronger binding
# Settings in all cases: glycan notation: IUPAC condensed, linker removed
# [1] = biological target: Fuc(a1-2)Gal(b1-3)GalNAc(b1-3)Gal
# In short: (§1)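 Glycan array data came from 3228 arrays in the Consortium for Functional Glycomics database, and only arrays with an available protein sequence were kept. Glycan names were put into IUPAC-condensed notation, and columns mapping to the same glycan were averaged. The binding signal is a within-array Z-score, averaged across arrays of one protein sequence run at different concentrations or buffers and across linkers. A negative Z-score can be read as non-binding.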
# [2] = biological target: Fuc(a1-2)Gal(b1-3)GlcNAc(b1-3)GalNAc
# In short: as §1
# [3] = biological target: Fuc(a1-2)Gal(b1-4)GlcNAc(b1-3)Gal(b1-4)GlcNAc(b1-2)Man(a1-3)[Fuc(a1-2)Gal(b1-4)GlcNAc(b1-3)Gal(b1-4)GlcNAc(b1-2)Man(a1-6)]Man(b1-4)GlcNAc(b1-4)GlcNAc
# In short: as §1
# [4] = biological target: Fuc(a1-2)Gal(b1-4)GlcNAc(b1-3)[Fuc(a1-3)[Gal(b1-4)]GlcNAc(b1-6)]Gal(b1-4)Glc
# In short: as §1
# [5] = biological target: Fuc(a1-2)[Gal(a1-3)]Gal(b1-4)Glc
# In short: as §1
# [6] = biological target: Fuc(a1-2)[Gal(a1-3)]Gal(b1-4)GlcNAc
# In short: as §1
# [7] = biological target: Fuc(a1-2)[GalNAc(a1-3)]Gal(b1-4)GlcNAc(b1-6)GalNAc
# In short: as §1
# [8] = biological target: Fuc(a1-2)[GalNAc(b1-3)]Gal
# In short: as §1
# [9] = biological target: Fuc(a1-3)[GalNAc(b1-4)]GlcNAc
# In short: as §1
# Gal(a1-6)Glc = biological target: Gal(a1-6)Glc
# In short: as §1
# Gal(b1-2)Gal = biological target: Gal(b1-2)Gal
# In short: as §1
# [10] = biological target: Gal(b1-3)GlcNAc(b1-3)Gal(b1-4)Glc
# In short: as §1
# [11] = biological target: Gal(b1-3)GlcNAc(b1-3)Gal(b1-4)GlcNAc(b1-3)Gal(b1-4)GlcNAc(b1-2)[Gal(b1-3)GlcNAc(b1-3)Gal(b1-4)GlcNAc(b1-3)Gal(b1-4)GlcNAc(b1-6)]Man(a1-6)[Gal(b1-3)GlcNAc(b1-3)Gal(b1-4)GlcNAc(b1-3)Gal(b1-4)GlcNAc(b1-2)Man(a1-3)]Man(b1-4)GlcNAc(b1-4)[Fuc(a1-6)]GlcNAc
# In short: as §1
# [12] = biological target: Gal(b1-3)GlcNAc(b1-3)Gal(b1-4)[Fuc(a1-3)]GlcNAc
# In short: as §1
# [13] = biological target: Gal(b1-3)GlcNAc(b1-3)GalNAc
# In short: as §1
# [14] = biological target: Gal(b1-3)[Neu5Ac(a2-6)]GalNAc
# In short: as §1
# [15] = biological target: Gal(b1-3)[Neu5Ac(b2-6)]GalNAc
# In short: as §1
# [16] = biological target: Gal(b1-4)GlcNAc(b1-2)Man(a1-3)Man(b1-4)GlcNAc(b1-4)GlcNAc
# In short: as §1
# [17] = biological target: Gal(b1-4)GlcNAc(b1-2)Man(a1-6)Man(b1-4)GlcNAc(b1-4)GlcNAc
# In short: as §1
# [18] = biological target: Gal(b1-4)GlcNAc(b1-2)[Gal(b1-4)GlcNAc(b1-4)]Man(a1-3)[Gal(b1-4)GlcNAc(b1-2)[Gal(b1-4)GlcNAc(b1-6)]Man(a1-6)]Man(b1-4)GlcNAc(b1-4)GlcNAc
# In short: as §1
# [19] = biological target: Gal(b1-4)GlcNAc(b1-3)Gal(b1-4)GlcNAc(b1-2)Man(a1-3)[Gal(b1-4)GlcNAc(b1-3)Gal(b1-4)GlcNAc(b1-2)Man(a1-6)]Man(b1-4)GlcNAc(b1-4)GlcNAc
# In short: as §1
# [20] = biological target: Gal(b1-4)GlcNAc(b1-3)Gal(b1-4)GlcNAc(b1-2)[Gal(b1-4)GlcNAc(b1-3)Gal(b1-4)GlcNAc(b1-6)]Man(a1-6)[Gal(b1-4)GlcNAc(b1-3)Gal(b1-4)GlcNAc(b1-2)Man(a1-3)]Man(b1-4)GlcNAc(b1-4)GlcNAc
# In short: as §1
# [21] = biological target: Gal(b1-4)GlcNAc(b1-3)Gal(b1-4)GlcNAc(b1-3)Gal(b1-4)GlcNAc(b1-2)Man(a1-3)[Gal(b1-4)GlcNAc(b1-3)Gal(b1-4)GlcNAc(b1-3)Gal(b1-4)GlcNAc(b1-2)Man(a1-6)]Man(b1-4)GlcNAc(b1-4)[Fuc(a1-6)]GlcNAc
# In short: as §1
# [22] = biological target: Gal(b1-4)GlcNAc(b1-3)Gal(b1-4)GlcNAc(b1-3)[Gal(b1-4)GlcNAc(b1-3)Gal(b1-4)GlcNAc(b1-6)]GalNAc
# In short: as §1
# [23] = biological target: Gal(b1-4)GlcNAc(b1-3)[Fuc(a1-3)GlcNAc(b1-6)]Gal(b1-4)Glc
# In short: as §1
# [24] = biological target: Gal(b1-4)GlcNAc(b1-6)[Gal(b1-3)]GalNAc
# In short: as §1
# Gal3S(b1-4)Glc = biological target: Gal3S(b1-4)Glc
# In short: as §1
# [25] = biological target: Gal3S(b1-4)[Fuc(a1-3)]Glc6S
# In short: as §1
# [26] = biological target: Gal3S(b1-4)[Fuc(a1-3)]GlcNAc6S
# In short: as §1
# Gal3S6S(b1-4)GlcNAc = biological target: Gal3S6S(b1-4)GlcNAc
# In short: as §1
# Gal3S6S(b1-4)GlcNAc6S = biological target: Gal3S6S(b1-4)GlcNAc6S
# In short: as §1
# [27] = biological target: GalNAc(b1-3)Gal(a1-4)Gal(b1-4)GlcNAc
# In short: as §1
# GalNAc(b1-4)GlcNAc = biological target: GalNAc(b1-4)GlcNAc
# In short: as §1
# [28] = biological target: GlcNAc(a1-4)Gal(b1-4)GlcNAc
# In short: as §1
# [29] = biological target: GlcNAc(b1-2)[GlcNAc(b1-6)]Man(a1-6)[GlcNAc(b1-4)][GlcNAc(b1-2)Man(a1-3)]Man(b1-4)GlcNAc(b1-4)GlcNAc
# In short: as §1
# [30] = biological target: GlcNAc(b1-3)[GlcNAc(b1-4)][GlcNAc(b1-6)]GlcNAc
# In short: as §1
# GlcNAc(b1-4)GlcNAc = biological target: GlcNAc(b1-4)GlcNAc
# In short: as §1
# [31] = biological target: GlcNAc(b1-4)GlcNAc(b1-4)GlcNAc(b1-4)GlcNAc(b1-4)GlcNAc(b1-4)GlcNAc
# In short: as §1
# Man(b1-4)GlcNAc = biological target: Man(b1-4)GlcNAc
# In short: as §1
# [32] = biological target: Neu5Ac(a2-3)Gal(b1-3)GlcNAc(b1-2)Man
# In short: as §1
# [33] = biological target: Neu5Ac(a2-3)Gal(b1-3)GlcNAc(b1-4)Gal(b1-4)Glc
# In short: as §1
# [34] = biological target: Neu5Ac(a2-3)Gal(b1-3)[Fuc(a1-4)]GlcNAc
# In short: as §1
# [35] = biological target: Neu5Ac(a2-3)Gal(b1-3)[Neu5Ac(a2-6)]GlcNAc(b1-3)[Fuc(a1-3)[Gal(b1-4)]GlcNAc(b1-6)]Gal(b1-4)Glc
# In short: as §1
# [36] = biological target: Neu5Ac(a2-3)Gal(b1-4)GlcNAc(b1-2)[Neu5Ac(a2-3)Gal(b1-4)GlcNAc(b1-4)]Man(a1-3)[GlcNAc(b1-4)][Neu5Ac(a2-3)Gal(b1-4)GlcNAc(b1-2)[Neu5Ac(a2-3)Gal(b1-4)GlcNAc(b1-6)]Man(a1-6)]Man(b1-4)GlcNAc(b1-4)GlcNAc
# In short: as §1
# [37] = biological target: Neu5Ac(a2-3)Gal(b1-4)[Fuc(a1-3)]GlcNAc(b1-2)Man
# In short: as §1
# [38] = biological target: Neu5Ac(a2-6)Gal(b1-4)GlcNAc(b1-2)Man(a1-3)[Gal(b1-4)GlcNAc(b1-2)Man(a1-6)]Man(b1-4)GlcNAc(b1-4)GlcNAc
# In short: as §1
# [39] = biological target: Neu5Ac(a2-6)Gal(b1-4)GlcNAc(b1-3)Gal(b1-4)GlcNAc(b1-3)Gal(b1-4)GlcNAc(b1-2)Man(a1-3)[Neu5Ac(a2-6)Gal(b1-4)GlcNAc(b1-3)Gal(b1-4)GlcNAc(b1-3)Gal(b1-4)GlcNAc(b1-2)Man(a1-6)]GalNAc
# In short: as §1
# [40] = biological target: Neu5Ac(a2-6)Gal(b1-4)GlcNAc(b1-3)Gal(b1-4)GlcNAc(b1-3)GalNAc
# In short: as §1
# Neu5Ac(b2-6)GalNAc = biological target: Neu5Ac(b2-6)GalNAc
# In short: as §1
# Neu5Gc(a2-3)Gal(b1-4)Glc = biological target: Neu5Gc(a2-3)Gal(b1-4)Glc
# In short: as §1
# [41] = biological target: Neu5Gc(a2-3)Gal(b1-4)GlcNAc
# In short: as §1
# [42] = biological target: Neu5Gc(b2-6)Gal(b1-4)GlcNAc
# In short: as §1
binder,measurement,setting,value
B1,glycan array binding signal (z-score),[1],0.178
same,glycan array binding signal (z-score),[2],0.316
same,glycan array binding signal (z-score),[3],0.696
same,glycan array binding signal (z-score),[4],-0.893
same,glycan array binding signal (z-score),[5],-0.671
same,glycan array binding signal (z-score),[6],-1.34
same,glycan array binding signal (z-score),[7],-0.149
same,glycan array binding signal (z-score),[8],0.423
same,glycan array binding signal (z-score),[9],2.63
same,glycan array binding signal (z-score),Gal(a1-6)Glc,-0.988
same,glycan array binding signal (z-score),Gal(b1-2)Gal,0.521
same,glycan array binding signal (z-score),[10],0.308
same,glycan array binding signal (z-score),[11],2.43
same,glycan array binding signal (z-score),[12],-1.13
same,glycan array binding signal (z-score),[13],0.053
same,glycan array binding signal (z-score),[14],-0.488
same,glycan array binding signal (z-score),[15],-0.562
same,glycan array binding signal (z-score),[16],-1.2
same,glycan array binding signal (z-score),[17],-0.469
same,glycan array binding signal (z-score),[18],-0.042
same,glycan array binding signal (z-score),[19],2.96
same,glycan array binding signal (z-score),[20],0.285
same,glycan array binding signal (z-score),[21],1.48
same,glycan array binding signal (z-score),[22],0.945
same,glycan array binding signal (z-score),[23],0.097
same,glycan array binding signal (z-score),[24],-0.072
same,glycan array binding signal (z-score),Gal3S(b1-4)Glc,1.95
same,glycan array binding signal (z-score),[25],3.97
same,glycan array binding signal (z-score),[26],1.22
same,glycan array binding signal (z-score),Gal3S6S(b1-4)GlcNAc,2.56
same,glycan array binding signal (z-score),Gal3S6S(b1-4)GlcNAc6S,2.69
same,glycan array binding signal (z-score),[27],2.45
same,glycan array binding signal (z-score),GalNAc(b1-4)GlcNAc,2.71
same,glycan array binding signal (z-score),[28],-1.14
same,glycan array binding signal (z-score),[29],-0.782
same,glycan array binding signal (z-score),[30],2.58
same,glycan array binding signal (z-score),GlcNAc(b1-4)GlcNAc,-1.17
same,glycan array binding signal (z-score),[31],0.16
same,glycan array binding signal (z-score),Man(b1-4)GlcNAc,-0.306
same,glycan array binding signal (z-score),[32],-0.517
same,glycan array binding signal (z-score),[33],-0.756
same,glycan array binding signal (z-score),[34],0.283
same,glycan array binding signal (z-score),[35],-0.498
same,glycan array binding signal (z-score),[36],0.594
same,glycan array binding signal (z-score),[37],3.11
same,glycan array binding signal (z-score),[38],-0.518
same,glycan array binding signal (z-score),[39],2.42
same,glycan array binding signal (z-score),[40],-0.464
same,glycan array binding signal (z-score),Neu5Ac(b2-6)GalNAc,-0.413
same,glycan array binding signal (z-score),Neu5Gc(a2-3)Gal(b1-4)Glc,-0.801
same,glycan array binding signal (z-score),[41],-0.921
same,glycan array binding signal (z-score),[42],0.145
